# High-throughput results from PubChem.
# CYP2C9 inhib = inhibitors of human CYP2C9. CYP2C9 Supersomes, luciferin-H conversion, luminescence. 96,000 tested, 20% active. P11712. inhibition, % at 5 µM;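 active = blocking of liver enzyme CYP2C9 beyond about 50% at 5 µM, limit read from the data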
# Target sequence (P11712 whole entry, looked up): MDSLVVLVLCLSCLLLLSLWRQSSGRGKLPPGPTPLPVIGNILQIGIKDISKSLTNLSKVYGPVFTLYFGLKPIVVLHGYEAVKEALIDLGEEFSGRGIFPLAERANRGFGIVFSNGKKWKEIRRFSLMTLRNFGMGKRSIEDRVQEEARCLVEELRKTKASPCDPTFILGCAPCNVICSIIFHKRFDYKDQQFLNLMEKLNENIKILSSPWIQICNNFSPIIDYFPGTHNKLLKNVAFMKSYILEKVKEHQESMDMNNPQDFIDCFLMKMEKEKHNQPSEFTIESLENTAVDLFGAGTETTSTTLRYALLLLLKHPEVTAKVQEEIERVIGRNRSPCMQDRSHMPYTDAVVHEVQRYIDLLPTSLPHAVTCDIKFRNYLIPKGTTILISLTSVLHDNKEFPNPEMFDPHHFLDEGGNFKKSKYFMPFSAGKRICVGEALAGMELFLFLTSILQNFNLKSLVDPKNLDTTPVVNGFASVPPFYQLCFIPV
# Cav3 T inh = inhibitors of human Cav3.2 T-type calcium channel; O95180; Cav3.2-expressing cells, Fluo-4 calcium fluorescence FDSS; stronger effect = lower value; B-score at 10 µM; 100,000 tested, 4% active; AID 449739;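 active = single-dose well whose peak fluorescence ratio is a statistical outlier from its plate by either plate-standardised score or position-corrected B-score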
# CYP2C19 act = cytochrome P450 2C19 (human) activation | 96,000 tested, under 10 active | recombinant CYP2C19, luciferin-H EGE luminescence; stronger effect = higher value; 0 = fully inhibited enzyme, 1 = untreated enzyme | activation factor at 5 µM;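 active = activation factor of at least 2 at 5 µM in the primary screen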;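 note: 0 = wells with 2.5 mM tranylcypromine and 1 = vehicle-only wells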
# CYP2C19 inh = blocks human cytochrome P450 2C19; P33261; CYP2C19 Supersomes, luciferin-H EGE luminescence, 30 min; inhibition, % at 5 µM; 96,000 tested, 21% active; AID 778;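 active = CYP2C19 inhibition above a set limit at 5 µM in the primary screen, cut at about 50% in these data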;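 note: plate controls were negative control wells for no effect and 2.5 mM tranylcypromine positive control for full effect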
# CYP2C9 activ = increases human cytochrome P450 2C9 activity; P11712; recombinant CYP2C9, luciferin-H conversion, luminescence; stronger effect = higher value; factor 1 = untreated enzyme, 0 = blocked; activation factor at 5 µM; 96,000 tested, 1.4% active;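 active = activation factor of 2 or more for CYP2C9 at a 5 µM dose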;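 note: 0 = sulfaphenazole-blocked wells and 1 = vehicle-only wells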
# Starred values were filed as active, the others as inactive; . = no result given. Most compounds without a hit are left out; they make up all but 27% or so of the library.
SMILES,CYP2C9 inhib,Cav3 T inh,CYP2C19 act,CYP2C19 inh,CYP2C9 activ
O=C(NC(Cc1c[nH]c2ccccc12)C(=O)O)c1ccccc1 (stereo not given),34,0.48,0.9,7,0.7
COc1cccc(N2CCN(C(=O)c3[nH]c(C)c(C(C)=O)c3C)CC2)c1,34,0.097,0.8,23,0.7
COc1ccc(N=c2oc3cc(O)ccc3cc2C(=O)NCC2CCCO2)c(OC)c1 (stereo not given),23,-1.2,1,3,0.8
CC(NC(=O)NC1CCCCC1)C(c1cccs1)N1CCN(Cc2ccccc2)CC1 (stereo not given),54*,-3.4,0.6,39,0.5
CC(C)CCOC(=O)C1[C@H]2C(=O)N(Cc3cccs3)C[C@]23C=C[C@H]1O3 (stereo not given in full),-2,-0.17,0.9,9,1
COc1ccc(CNC(=O)C(c2cccs2)N(Cc2ccco2)C(=O)Cc2cccs2)cc1 (stereo not given),.,-7.2*,.,.,.
COc1ccc(NC(=O)CN2c3cccc4cccc(c34)S2(=O)=O)cc1,-184,-0.049,0.8,18,2.8*
COc1ccccc1N1CCN(CC(=O)Nc2ccc(Cl)c(C(F)(F)F)c2)CC1,.,-4.2*,.,.,.
O=Cc1ccc2noc(-c3ccc(Cl)cc3)c2c1,12,0.34,0.8,24,0.9
O=C1COc2ccc(C(=O)c3ccccc3C(=O)NCc3ccco3)cc2N1,10,-3,0.3,67*,0.9
CC(C)Sc1oc(-c2ccco2)nc1S(=O)(=O)c1ccc(F)cc1,.,-5.3*,.,.,.
CCOC(=O)/C(=N/Nc1ccc(Cl)cc1)S(=O)(=O)c1ccc(Cl)cc1,9,0.0063,0.9,8,0.9
CNC(=O)c1cc2cc(Cl)cc(OC)c2oc1=O,.,-0.075,.,.,.
Cc1cc(C)c(C#N)c(Oc2ccc(O)cc2)n1,65*,-0.79,0.7,26,0.4
COC(=O)c1cccc(N(C(=O)CNC(=O)c2ccco2)C(C(=O)NC2CCCC2)c2ccco2)c1 (stereo not given),64*,0.032,0.7,25,0.4
CCC(C)(C)n1nnnc1CN1CCC(c2nc3ccc(C)cc3[nH]2)CC1,66*,0.69,0.5,47,0.3
CCCOc1ccc2c(=O)c(-c3cc(C(=O)OC)oc3C)c(C)oc2c1,48,1.1,0.8,20,0.5
O=C1c2ccccc2CC1Sc1nnc(-c2ccncc2)o1 (stereo not given),87*,-0.04,0,96*,0.1
CCc1c(C)sc(NC(=O)c2cc(-c3ccc(O)cc3)on2)c1C#N,-106,0.24,1,-2,2.1*
CCC(=O)Nc1ccc(N2CCCCC2)c(C(=O)Nc2ccccc2C)c1,21,0.54,0.5,53*,0.8
O=C1CCCc2c1cc(-c1ccccc1)n2-c1ccccc1,16,-0.95,0.9,15,0.8
CCOC(=O)Cc1c(C)nc2cc(-c3ccc(Cl)cc3)[nH]n2c1=O,2,0.62,1,-3,1
c1ccc(-c2noc(-c3ccc4ccccc4c3)n2)nc1,-5,-0.068,0.8,20,1
O=C(NCc1ccco1)C1CCCCN1S(=O)(=O)c1ccc(F)cc1 (stereo not given),31,0.97,0.4,61*,0.7
CC(C)c1[nH]nc2c1C(c1ccc(OC(=O)c3ccco3)cc1)C(C#N)=C(N)O2 (stereo not given),73*,-0.077,0.3,74*,0.3
SMILES,CYP2C9 inhib,Cav3 T inh,CYP2C19 act,CYP2C19 inh,CYP2C9 activ
O=C1N[C@@H](Cc2ccccc2)C(=O)N2[C@@H]1C[C@]1(Br)c3ccccc3N(S(=O)(=O)c3ccccc3)[C@H]21,.,-2.4,.,.,.
CCCOc1ccc(/C=N/NC(=O)C2CCCN2S(=O)(=O)c2ccc(Cl)cc2)cc1 (stereo not given),41,0.82,0.7,26,0.6
CC(C)(C)c1ccc(OCc2ccc(C(=O)N/N=C/c3ccc([N+](=O)[O-])cc3)o2)cc1,40,-3.8,0.9,10,0.6
Cc1noc(/C=C/N(C)C)c1S(=O)(=O)N1CCCC(C(=O)NCc2ccc(Cl)cc2)C1 (stereo not given),77*,0.07,0.5,50,0.2
Cc1ccc(N(C(=O)C2CCCO2)C2C=CS(=O)(=O)C2)cc1Cl (stereo not given),-8,1.3,1.1,-13,1.1
CS(=O)(=O)N(CC(=O)Nc1ccc(CC#N)cc1)c1ccc(C23CC4CC(CC(C4)C2)C3)cc1,59*,-3.6,0.9,11,0.4
CC(C)CNC(=O)C1CCCN1S(=O)(=O)c1ccc(Cl)cc1 (stereo not given),8,0.48,0.7,31,0.9
CC(CO)Nc1nc(SCc2ccccc2)nc2sc3c(c12)CCC3 (stereo not given),56*,-1.6,0.8,24,0.4
COc1cc(C(=O)Nc2cnc(NC(=O)C(C)C)cc2C)cc(OC)c1OC,.,-0.16,.,.,.
CC(C)Oc1ccc(C(CC(=O)NCc2ccco2)c2ccccc2)cc1 (stereo not given),68*,-3.9*,0.4,61*,0.3
Cn1cccc1Cc1nnc(SCC(N)=O)n1-c1ccc(F)cc1,-2,0.66,1.1,-14,1
CC(C)(Oc1cccc2ccccc12)C(=O)O,4,0.42,1,5,1
O=C(CCN1C(=O)C2C3C=CC(C3)C2C1=O)N1CC(=O)N(CCc2ccccc2)C(=O)C1 (stereo not given),-10,.,1,2,1.1
COc1ccc([C@@H]2C[C@@H](c3ccccc3)Oc3c(C)ccc(C(C)C)c32)cc1,.,0.91,.,.,.
O=C(Nn1cnnc1)c1cc2c(s1)CCCCC2,16,.,0.3,72*,0.8
CC(=O)Oc1ccc(NC(=O)C2CCCCC2)c(C(=O)O)c1,5,-0.81,1,-3,0.9
O=C1c2ccccc2C(=O)N1Cc1nc(-c2ccncc2)no1,84*,0.075,0.1,92*,0.2
COc1ccc(S(=O)(=O)NCCSc2ccccc2)cc1OC,-139,-1.4,0,97*,2.4*
O=C(CSc1nnc(CNc2cccc(Cl)c2)o1)OC1CCCCC1,39,-3.3,0.7,29,0.6
O=c1[nH]c(=O)n(Cc2ccco2)c2c1C(C(F)(F)F)(C(F)(F)F)N=C(C1CCCCC1)N2,3,0.074,0.9,10,1
c1coc(CNc2ncnc3sc4c(c23)CCCCC4)c1,93*,-0.82,0.1,87*,0.1
CC(CCc1ccccc1)NC(=O)C1CCCN(C(=O)c2cc3sccc3n2C)C1 (stereo not given),49,-3.7,0.7,33,0.5
CCN(CC)S(=O)(=O)c1ccc(S(=O)(=O)Nc2ccc3c(c2)oc2ccccc23)cc1,100*,-0.83,0.3,70*,0
CCSc1nccc(-c2nn(-c3ccc(C)cc3)ccc2=O)n1,63*,-0.46,0.5,46,0.4
O=C(c1ccccc1)c1cc2ccc(O)cc2oc1=O,80*,0.54,0.1,93*,0.2
